Among the data in paper PMC9911399, “Two distinct binding modes provide the RNA-binding protein RbFox with extraordinary sequence specificity” are binding signal values, retold here.

Positions count from the first letter of the chain named. The full ranking holds about 16,000 sequences; the median of “ka relative to ugcaugu” is about 0.0091, and the highest 2% start at about 0.032. Only a selection was taken, and the highest values are over-represented in it overall.

The labels stand for the following.
B1: CGUUCGA (DNA:RNA)
RNA: GGGAGACCGGAAUUCAGAUUGUCCCGUUCGAUUAAAUCCCGUCGUAGCCACCA
DNA 1: CAATCTGAATTCCGGTCTCCC
DNA 2: TGGTGGCTACGACGGGATT
B2: AUUUAUA (DNA:RNA)
RNA: B1 RNA with C25A, G26U, C29A, G30U
DNA 1: CAATCTGAATTCCGGTCTCCC
DNA 2: TGGTGGCTACGACGGGATT
B3: AGUACGU (DNA:RNA)
RNA: B1 RNA with C25A, U28A, A31U
DNA 1: CAATCTGAATTCCGGTCTCCC
DNA 2: TGGTGGCTACGACGGGATT
B4: GUUGUCC (DNA:RNA)
RNA: B1 RNA with C25G, G26U, U28G, C29U, G30C, A31C
DNA 1: CAATCTGAATTCCGGTCTCCC
DNA 2: TGGTGGCTACGACGGGATT
B5: UGGGCAG (DNA:RNA)
RNA: B1 RNA with C25U, U27G, U28G, G30A, A31G
DNA 1: CAATCTGAATTCCGGTCTCCC
DNA 2: TGGTGGCTACGACGGGATT
B6: CUGGCAC (DNA:RNA)
RNA: B1 RNA with G26U, U27G, U28G, G30A, A31C
DNA 1: CAATCTGAATTCCGGTCTCCC
DNA 2: TGGTGGCTACGACGGGATT
B7: UGGGCAC (DNA:RNA)
RNA: B1 RNA with C25U, U27G, U28G, G30A, A31C
DNA 1: CAATCTGAATTCCGGTCTCCC
DNA 2: TGGTGGCTACGACGGGATT
B8: UGGCAGU (DNA:RNA)
RNA: B1 RNA with C25U, U27G, U28C, C29A, A31U
DNA 1: CAATCTGAATTCCGGTCTCCC
DNA 2: TGGTGGCTACGACGGGATT
B9: UGGCACU (DNA:RNA)
RNA: B1 RNA with C25U, U27G, U28C, C29A, G30C, A31U
DNA 1: CAATCTGAATTCCGGTCTCCC
DNA 2: TGGTGGCTACGACGGGATT
B10: CUGGCAG (DNA:RNA)
RNA: B1 RNA with G26U, U27G, U28G, G30A, A31G
DNA 1: CAATCTGAATTCCGGTCTCCC
DNA 2: TGGTGGCTACGACGGGATT
B11: CCGCAGU (DNA:RNA)
RNA: B1 RNA with G26C, U27G, U28C, C29A, A31U
DNA 1: CAATCTGAATTCCGGTCTCCC
DNA 2: TGGTGGCTACGACGGGATT
B12: AACCGUA (DNA:RNA)
RNA: B1 RNA with C25A, G26A, U27C, U28C, C29G, G30U
DNA 1: CAATCTGAATTCCGGTCTCCC
DNA 2: TGGTGGCTACGACGGGATT
B13: CGCCCCG (DNA:RNA)
RNA: B1 RNA with U27C, U28C, G30C, A31G
DNA 1: CAATCTGAATTCCGGTCTCCC
DNA 2: TGGTGGCTACGACGGGATT
B14: UUGCACU (DNA:RNA)
RNA: GGGAGACCGGAAUUCAGAUUGUCCUUGCACUUUAAAUCCCGUCGUAGCCACCA
DNA 1: CAATCTGAATTCCGGTCTCCC
DNA 2: TGGTGGCTACGACGGGATT
B15: GGGAUAU (DNA:RNA)
RNA: B14 RNA with U25G, U26G, C28A, A29U, C30A
DNA 1: CAATCTGAATTCCGGTCTCCC
DNA 2: TGGTGGCTACGACGGGATT
B16: UAAGUGG (DNA:RNA)
RNA: B1 RNA with C25U, G26A, U27A, U28G, C29U, A31G
DNA 1: CAATCTGAATTCCGGTCTCCC
DNA 2: TGGTGGCTACGACGGGATT
B17: GUUAAGA (DNA:RNA)
RNA: B1 RNA with C25G, G26U, U28A, C29A
DNA 1: CAATCTGAATTCCGGTCTCCC
DNA 2: TGGTGGCTACGACGGGATT
B18: UGGUCUU (DNA:RNA)
RNA: B1 RNA with C25U, U27G, G30U, A31U
DNA 1: CAATCTGAATTCCGGTCTCCC
DNA 2: TGGTGGCTACGACGGGATT
B19: CUGGGUC (DNA:RNA)
RNA: B14 RNA with U25C, C28G, A29G, C30U, U31C
DNA 1: CAATCTGAATTCCGGTCTCCC
DNA 2: TGGTGGCTACGACGGGATT
B20: UGGGUCU (DNA:RNA)
RNA: B14 RNA with U26G, C28G, A29U
DNA 1: CAATCTGAATTCCGGTCTCCC
DNA 2: TGGTGGCTACGACGGGATT
B21: UGGGGUC (DNA:RNA)
RNA: B14 RNA with U26G, C28G, A29G, C30U, U31C
DNA 1: CAATCTGAATTCCGGTCTCCC
DNA 2: TGGTGGCTACGACGGGATT
B22: CUGGUCU (DNA:RNA)
RNA: B14 RNA with U25C, C28G, A29U
DNA 1: CAATCTGAATTCCGGTCTCCC
DNA 2: TGGTGGCTACGACGGGATT
B23: GUGGGUC (DNA:RNA)
RNA: B14 RNA with U25G, C28G, A29G, C30U, U31C
DNA 1: CAATCTGAATTCCGGTCTCCC
DNA 2: TGGTGGCTACGACGGGATT
B24: CAUUGUG (DNA:RNA)
RNA: B1 RNA with G26A, C29G, G30U, A31G
DNA 1: CAATCTGAATTCCGGTCTCCC
DNA 2: TGGTGGCTACGACGGGATT
B25: GGUCGAG (DNA:RNA)
RNA: B1 RNA with C25G, U28C, C29G, G30A, A31G
DNA 1: CAATCTGAATTCCGGTCTCCC
DNA 2: TGGTGGCTACGACGGGATT
B26: AGGUCCC (DNA:RNA)
RNA: B1 RNA with C25A, U27G, G30C, A31C
DNA 1: CAATCTGAATTCCGGTCTCCC
DNA 2: TGGTGGCTACGACGGGATT
B27: UGUUUGU (DNA:RNA)
RNA: B1 RNA with C25U, C29U, A31U
DNA 1: CAATCTGAATTCCGGTCTCCC
DNA 2: TGGTGGCTACGACGGGATT
B28: UGCUGUG (DNA:RNA)
RNA: B1 RNA with C25U, U27C, C29G, G30U, A31G
DNA 1: CAATCTGAATTCCGGTCTCCC
DNA 2: TGGTGGCTACGACGGGATT
B29: UGUUUUU (DNA:RNA)
RNA: B1 RNA with C25U, C29U, G30U, A31U
DNA 1: CAATCTGAATTCCGGTCTCCC
DNA 2: TGGTGGCTACGACGGGATT
B30: UGUGUUU (DNA:RNA)
RNA: B1 RNA with C25U, U28G, C29U, G30U, A31U
DNA 1: CAATCTGAATTCCGGTCTCCC
DNA 2: TGGTGGCTACGACGGGATT
B31: UGUCGUU (DNA:RNA)
RNA: B14 RNA with U26G, G27U, A29G, C30U
DNA 1: CAATCTGAATTCCGGTCTCCC
DNA 2: TGGTGGCTACGACGGGATT
B32: UGUUAAA (DNA:RNA)
RNA: B1 RNA with C25U, C29A, G30A
DNA 1: CAATCTGAATTCCGGTCTCCC
DNA 2: TGGTGGCTACGACGGGATT
B33: CGUUUGA (DNA:RNA)
RNA: B1 RNA with C29U
DNA 1: CAATCTGAATTCCGGTCTCCC
DNA 2: TGGTGGCTACGACGGGATT
B34: CUGUGUU (DNA:RNA)
RNA: B14 RNA with U25C, C28U, A29G, C30U
DNA 1: CAATCTGAATTCCGGTCTCCC
DNA 2: TGGTGGCTACGACGGGATT
B35: CCUGCUG (DNA:RNA)
RNA: B1 RNA with G26C, U28G, G30U, A31G
DNA 1: CAATCTGAATTCCGGTCTCCC
DNA 2: TGGTGGCTACGACGGGATT
B36: UGUGUGU (DNA:RNA)
RNA: B1 RNA with C25U, U28G, C29U, A31U
DNA 1: CAATCTGAATTCCGGTCTCCC
DNA 2: TGGTGGCTACGACGGGATT
B37: UGUUUGA (DNA:RNA)
RNA: B1 RNA with C25U, C29U
DNA 1: CAATCTGAATTCCGGTCTCCC
DNA 2: TGGTGGCTACGACGGGATT
B38: UGUGUUG (DNA:RNA)
RNA: B1 RNA with C25U, U28G, C29U, G30U, A31G
DNA 1: CAATCTGAATTCCGGTCTCCC
DNA 2: TGGTGGCTACGACGGGATT

In this assay the target is T1, RBFOX1 RRM (Homo sapiens, UniProt Q9NWB1 109-208).
T1 sequence: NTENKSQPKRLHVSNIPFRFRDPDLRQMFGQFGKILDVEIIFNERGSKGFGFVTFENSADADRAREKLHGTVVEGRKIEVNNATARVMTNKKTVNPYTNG
The assay can be described thus: EMSA; HiTS-Eq, 1 nM pool, 10 min; buffer printed only for the single-RNA assays: 10 mM Tris pH 7.5, 150 mM NaCl, 3.4 mM EDTA, 0.001% NP-40, 30 C. Conditions: tags: His6 N-terminal (pET28a); label: 5' 32P. Summed up:
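Purified wild-type or mutant RbFox RRM at increasing concentrations was equilibrated with 1 nM of 5′-radiolabelled RNA carrying 7 randomized nucleotides for 10 min in 50 µL. Unbound RNA was separated by 8% native PAGE and sequenced. Relative association constants came from read-count changes of each RNA species compared with the control reaction, normalised to the cognate motif.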
(Mobility shift assays separate free from complexed probe on a gel.)
Regarding B1, the binding signal is 0.0138 KA relative to UGCAUGU.
To B2 belongs 0.00157 KA relative to UGCAUGU.
As for B3, the binding signal was 0.00915 KA relative to UGCAUGU.
To B4 belongs 0.0202 KA relative to UGCAUGU; to B5, 0.0337 KA relative to UGCAUGU; to B6, 0.0183 KA relative to UGCAUGU.
For the molecule B7, the binding signal was 0.0337 KA relative to UGCAUGU.
Take B8: the binding signal is 0.0192 KA relative to UGCAUGU.
To B9 belongs 0.0174 KA relative to UGCAUGU.
To B10 belongs 0.0227 KA relative to UGCAUGU.
To B11 belongs 0.00716 KA relative to UGCAUGU.
Regarding B12, the binding signal is 0.00191 KA relative to UGCAUGU.
To B13 belongs 0.007 KA relative to UGCAUGU; to B14, 0.021 KA relative to UGCAUGU.
To B15 belongs 0.0263 KA relative to UGCAUGU; to B16, 0.00934 KA relative to UGCAUGU; to B17, 0.012 KA relative to UGCAUGU.
With B18, the binding signal was 0.0179 KA relative to UGCAUGU.
To B19 belongs 0.0291 KA relative to UGCAUGU; to B20, 0.0375 KA relative to UGCAUGU.
Take B21: the binding signal was 0.0387 KA relative to UGCAUGU.
As for B22, the binding signal is 0.0225 KA relative to UGCAUGU.
Regarding B23, the binding signal is 0.0192 KA relative to UGCAUGU.
With B24 the figure was 0.0157 KA relative to UGCAUGU.
As to B25, the binding signal is 0.0142 KA relative to UGCAUGU.
With B26 the figure was 0.00339 KA relative to UGCAUGU; with B27, 0.0434 KA relative to UGCAUGU.
For B28, the binding signal is 0.0347 KA relative to UGCAUGU.
To B29 belongs 0.0221 KA relative to UGCAUGU.
To B30 belongs 0.0186 KA relative to UGCAUGU; to B31, 0.021 KA relative to UGCAUGU; to B32, 0.0109 KA relative to UGCAUGU.
As to B33, the binding signal is 0.0182 KA relative to UGCAUGU.
Turning to B34, the binding signal was 0.0207 KA relative to UGCAUGU.
With B35 the figure was 0.0192 KA relative to UGCAUGU.
To B36 belongs 0.0346 KA relative to UGCAUGU.
For B37, the binding signal is 0.0341 KA relative to UGCAUGU.
To B38 belongs 0.0299 KA relative to UGCAUGU.
